Most compounds without a hit are left out; they make up all but 7.8% or so of the library.
HCV inhibitor: HCV inhibition; actives 3.4% (n = 340,000); Huh7.5.1 HCVcc-Cre infection, luciferase reporter, 44 h; Potency, µM (doses to about 41.8 µM), for the others: top-dose activity change, negative = inhibition, actives largely listed as inhibitors; AID 651820; active means well fitted inhibition curve with a large enough effect; inconclusive means small, poorly fitted or top-dose-only effect, or another doubt; inactive means no such curve, though single readings can be large or run the other way; further: potency means the concentration at half of the fitted maximal effect
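Cells (1,000/well) were plated 4 h before compound, then infected with HCVcc-Cre virus (~0.5 moi). After 44 h further culture, infection was read as luciferase luminescence following a 15 min substrate incubation at room temperature.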
Vaccinia Venus: vaccinia inhibition (Venus reporter). Vaccinia virus Venus reporter expression, fluorescence. Potency, µM (top dose mostly 36.5 µM), without a hit: top-dose activity change, negative = inhibition, most hits filed as inhibitors. actives 0.46% (n = 330,000); calls by dose curve; tested in A549 cells; further: potency means the concentration at half of the fitted maximal effect; nearly all actives have a fitted effect of over 30% in size
HCMV antiviral: inhibitors of human cytomegalovirus. HFF cells, HCMV-luciferase reporter, 72 h; active compounds read low. activity change, negative = inhibition, % at 57.5 µM. actives 4.5% (n = 410,000); in the data active means activity change below about -60%; inconclusive means no clear call, values can overlap the other calls; inactive means above about -39%
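HFF cells seeded 16 h at 37C, treated with compounds, infected with luciferase-reporter HCMV at MOI 1 PFU/cell; luciferase read at 72 h post infection, normalized to buffer-only and Salinomycin controls.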
LASV entry inh: blocks Lassa virus binding to or entry into cells; Lassa virus pseudotype entry inhibition, cell reporter; Potency, µM (highest dose often 37.9 µM), for inactives: at the highest dose activity change, negative = inhibition, hits mostly inhibitors; actives 1.2% (n = 300,000); AID 540256; calls by dose curve; tested in HEK293 cells; further: potency means the concentration at half of the fitted maximal effect; nearly all actives have a fitted effect of over 50% in size
MARV entry inh: blocks Marburg virus binding to or entry into cells. Potency, µM (doses to about 37.8 µM), inactives show at the highest dose activity change, negative = inhibition, actives largely listed as inhibitors. AID 540276. actives 1.8% (n = 300,000). Marburg virus pseudotyped entry inhibition, cell reporter; calls by dose curve; tested in HEK293 cells; further: potency means the concentration at half of the fitted maximal effect
VACV mCherry inh: vaccinia inhibition (mCherry reporter) | Potency, µM (highest dose often 36.5 µM), for the others: top-dose activity change, negative = inhibition, usual class: inhibitors | Vaccinia virus mCherry reporter infection, fluorescence | actives 0.63% (n = 310,000) | AID 720579; calls by dose curve; tested in A549 cells; further: potency means the concentration at half of the fitted maximal effect; nearly all actives have a fitted effect of over 35% in size
* hit, by the source's call; i = inactive; ? = inconclusive; . = not tested or not shown; [ ] = dose if it differs, or a comment. On the % scale 0 is the no-effect control and ±100 the full control effect.

SMILES | HCV inhibitor | Vaccinia Venus | HCMV antiviral | LASV entry inh | MARV entry inh | VACV mCherry inh
COc1ccc(CCNC(=O)CSc2nc3nc(C)c(Cc4ccc(C)cc4)c(C)n3n2)cc1OC | . | -19% | ? | -25%[46.1 µM] | . | -24%
COc1ccc(Cl)cc1NC(=O)CN(C)S(=O)(=O)c1ccc2c(c1)CCCN2C(C)=O | . | -13% | -28 | -16%[46.1 µM] | . | -18%
O=C(c1cc(C(=O)NCc2ccccc2)c(=O)n(Cc2ccccc2)c1)c1cc(Cl)ccc1O | ? | ? | -2 | ? | ? | -21%
COc1cccc(NC(=O)C(CCSC)NC(=O)C2CCC(C)CC2)c1 (stereo not given) | . | -5% | 2 | -3%[46.1 µM] | 3%[46.1 µM] | -13%
COc1cc(/C=N/NC(=O)c2c(C)nc3ccc(Cl)cn23)cc(OC)c1OC | ? | -3% | 29 | -9%[46.1 µM] | 4.5µM* | -7%
O=c1[nH]c(=O)n(Cc2ccccc2)c(O)c1C=NCCCn1ccnc1 | 9% | -7% | -27 | ? | ? | .
COc1ccccc1CNC(=O)c1c(O)nc2c(C)cccn2c1=O | . | -5% | -4 | . | 18%[46.1 µM] | -13%
Cc1ccc(NC(=O)Nc2nnc(SCC(=O)N3CCC(C)CC3)s2)cc1 | . | -4%[7.34 µM] | -88* | 20%[46.1 µM] | . | 2%[7.34 µM]
COC(=O)Cn1c(=NC(=O)c2cc(-c3cccs3)nc3ccccc23)sc2cc(S(N)(=O)=O)ccc21 | ? | ? | 14 | ? | ? | ?
COC(=O)c1ccc(NC(=O)c2ccccc2OCC(=O)Nc2ccc(Br)cc2)cc1 | . | ? | . | . | . | -27%
CCOc1ccc(CN2CCCC(CO)(Cc3ccc(F)cc3)C2)cc1 (stereo not given) | -8% | -23% | 12 | -40%[46.1 µM] | 7.9µM* | ?
Cc1ccc(C2=NCC(C)n3c2c2ccc(C(F)(F)F)cc2[n+]3[O-])cc1 (stereo not given) | . | . | 23 | . | . | .
c1ccc(C2=Nn3c(nnc3-c3cc(-c4ccccc4)n[nH]3)SC2)cc1 | ? | ? | -28 | 16µM* | ? | .
CC(=O)N1CCCc2ccc(NC(=O)c3ccc(OC(C)C)cc3)cc21 | . | -2% | -61* | ? | . | -10%
CC(=O)Nc1ccc(S(=O)(=O)NC2CCSc3ccccc32)cc1 (stereo not given) | -6% | -11% | -30 | ? | 10µM* | -20%
COc1ccc(C(=O)CC2(O)C(=O)N(Cc3ccccc3)c3ccc(Br)cc32)cc1 (stereo not given) | . | -13% | 9 | -20%[46.1 µM] | -27%[46.1 µM] | -21%
CCCC(=O)N1CC2(C1)CN(C(=O)CN1CCOCC1)[C@H](CO)c1c2c2ccc(OC)cc2n1C | . | . | 1 | . | . | .
CCOc1ccc(CCNC(=O)C(CC)n2nc(C)c3c(C)n(-c4ccccc4)nc3c2=O)cc1 (stereo not given) | . | -17% | -32 | -17%[46.1 µM] | . | -22%
COc1ccc(OC)c(CNC(=O)C2CCCCN2S(=O)(=O)c2ccc(F)cc2)c1 (stereo not given) | . | -3% | 0 | 4%[46.1 µM] | . | -10%
O=C1OCC2=C1C(c1ccc3c(c1)OCO3)c1cc3c(cc1O2)OCO3 (stereo not given) | ? | -27% | -23 | ? | -22% | -4%
COc1ccc(/C=N/NC(=O)c2ccc(CSc3nc(C)cc(C)n3)cc2)cc1O | ? | -26% | -66* | -3% | -23% | -4%
Cc1nc(-c2ccccc2)sc1-c1ccc(SCC(=O)NCc2ccccc2Cl)nn1 | . | -29% | 31 | 13%[46.1 µM] | . | ?
COC(=O)c1ccc(NC(=O)Cc2ccc(F)cc2)cc1 | -21% | -7% | -36 | -18%[46.1 µM] | ? | i
Oc1cc(-c2cccnc2)cc2cccnc12 | . | . | -94* | . | . | .
CCCC(=O)NC(=S)Nc1ccc(S(=O)(=O)Nc2ccc(OCC)cc2)cc1 | -17% | -21% | -29 | -2% | ? | ?
SMILES | HCV inhibitor | Vaccinia Venus | HCMV antiviral | LASV entry inh | MARV entry inh | VACV mCherry inh
CCOn1c(=O)c(-c2ccc(C)cc2)[n+]([O-])c2ccccc21 | 5% | . | -60* | . | . | .
COc1cc2c(cc1OC)C(C)N(C(=O)c1cc3ccccc3o1)CC2 (stereo not given) | 10µM* | . | -29 | ? | -27% | .
O=C(CSc1nnc(-c2ccncc2)o1)NCc1ccccc1 | -4% | -8% | -90* | -2% | 1% | i
COc1ccc2[nH]c3c(c2c1)CCN1C(=O)C(CC(=O)NCCCN(C)C)C[C@H](C(=O)N(C(C)C)C(C)C)[C@@]31C (stereo not given in full) | 1% | 0% | -17 | . | -1% | -21%
O=C(NCCSc1ccc(Cl)cc1)c1ccc(CN2CCOCC2)cc1 | ? | -19% | -36 | -4% | ? | -15%
O=C(N/N=C/c1cc2c(cc1Br)OCO2)c1c[nH]c2ccccc12 | 22µM* | . | -19 | . | . | .
COc1cc(/C=C/C(=O)Nc2ccc(C)cc2)cc(OC)c1OC | ? | -20% | -38 | ? | 3% | -33%
C=CCN(C(=O)CCC(=O)O)[C@H]1CC(=O)N(c2ccc(OCCC)cc2)C1=O | . | . | . | . | -1% | .
COc1ccccc1/C=C/c1nc2ccccc2o1 | . | -8% | . | . | . | -13%
COc1ccc(-c2sc3cc4c(cc3c2C#CC2(O)CCCCC2)OCO4)cc1 | 1.6µM* | ? | 4 | . | . | ?
COc1ccc(N2CCN([C@H]3CC(=O)NC3=O)CC2)cc1 | . | . | . | . | -7% | .
O=C(Nc1ccc(Cl)c(Cl)c1)Nc1nnc(-c2ccncc2)s1 | 8.9µM* | -19% | -23 | 3% | -1% | -27%
COc1ccccc1C(CNC(=O)C(CCSC)NC(=O)c1ccccc1Cl)N1CCCC1 (stereo not given) | 13% | -11% | 10 | 6% | 2.8µM* | -17%
COc1ccc(OCC(=O)NC(Cc2c[nH]c3ccccc23)C(=O)O)cc1 (stereo not given) | . | 0% | 12 | -25%[46.1 µM] | -20%[46.1 µM] | -6%
CCCC(=O)NC(C)c1nc2ccccc2n1Cc1ccccc1 (stereo not given) | . | 4% | 1 | 7%[46.1 µM] | ? | 2%
COc1cccc(COc2cc(-n3cnc4ccccc43)sc2C(N)=O)c1 | . | . | . | 5µM* | . | .
CC1Cc2ccccc2N1C(=O)CSc1nnc(-c2ccccc2)c(-c2ccccc2)n1 (stereo not given) | 10µM* | -25% | -83* | ? | ? | -14%
COc1cc2sc(-c3ccccc3OC)c(-c3ccc(O)cc3)c2cc1OC | 11µM* | -25% | 49 | . | . | ?
CC(CC(=O)N1CCN(c2cccc(Cl)c2)CC1)S(=O)(=O)c1ccc2c(c1)NC(=O)CO2 (stereo not given) | 6.3µM* | . | -95* | . | . | .
O=C(CSc1nc2c(sc3ccccc32)c(=O)n1-c1ccccc1)NCc1ccco1 | 0% | . | -81* | ? | ? | .
COc1ccc(/C(N)=N/OC(=O)c2ccc3c(c2)OCO3)cc1OC | 8.9µM* | -23% | 169 | ? | ? | -12%
COc1ccccc1Nc1nc(-c2c(C)nc3ncccn23)cs1 | 11µM* | -29% | 68 | ? | ? | ?
COC(=O)c1c(-c2ccc(OC)cc2)sc2cc(OC)c(OC)cc12 | ? | -18% | 69 | . | . | ?
O=C(Nc1ccccc1SCC1CSc2nc3ccccc3c(=O)n21)c1ccccc1Cl (stereo not given) | 3% | 25% | ? | ? | ? | .
COc1ccc(CN2CC(=O)N(c3ccccc3OC)C2=S)cc1OC | -3% | 2% | 5 | -12% | -10%[46.1 µM] | 12%

Bioassay records (PubChem BioAssay)
